Measured values taken from PubChem BioAssay (NCI).
The panel holds about 83,000 compounds, 20% with a hit somewhere; the sample as a whole holds those more often.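 Growth was measured after 48 h exposure to one concentration of compound in 96-well plates. Values under 10 count as active.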 A number with no mark means an inactive call. The source made the active and inactive calls.

How the values were obtained:
Experiment in all cases: NCI-60 one-dose screen, 48 h (100 = growth as untreated, 0 = no growth, -100 = all killed)
Conditions in all cases: 10 µM unless noted
HT29 colon = tested on: HT29 colon
SNB-75 CNS = tested on: SNB-75 CNS
SNB-19 CNS = tested on: SNB-19 CNS
U251 CNS = tested on: U251 CNS
PC-3 prostate = tested on: PC-3 prostate
SK-MEL-5 melanoma = tested on: SK-MEL-5 melanoma
UACC-62 melanoma = tested on: UACC-62 melanoma
LOX IMVI melanoma = tested on: LOX IMVI melanoma
SK-MEL-28 melanoma = tested on: SK-MEL-28 melanoma
SK-MEL-2 melanoma = tested on: SK-MEL-2 melanoma
EKVX NSCLC = tested on: EKVX NSCLC
SN12C renal = tested on: SN12C renal
UO-31 renal = tested on: UO-31 renal
TK-10 renal = tested on: TK-10 renal
ACHN renal = tested on: ACHN renal
CAKI-1 renal = tested on: CAKI-1 renal
A498 renal = tested on: A498 renal
CCRF-CEM leukemia = tested on: CCRF-CEM leukemia
MOLT-4 leukemia = tested on: MOLT-4 leukemia

SMILES	growth (HT29 colon) [%]	growth (SNB-75 CNS)	growth (SNB-19 CNS) [%]	growth (U251 CNS) [%]	growth (PC-3 prostate) [%]	growth (SK-MEL-5 melanoma)	growth (UACC-62 melanoma)	growth (LOX IMVI melanoma) [%]	growth (SK-MEL-28 melanoma)	growth (SK-MEL-2 melanoma) [%]	growth (EKVX NSCLC) [%]	growth (SN12C renal) [%]	growth (UO-31 renal) [%]	growth (TK-10 renal)	growth (ACHN renal) [%]	growth (CAKI-1 renal) [%]	growth (A498 renal)	growth (CCRF-CEM leukemia) [%]	growth (MOLT-4 leukemia) [%]
COc1ncc(-c2ccc3nccc(C#CCCCCC(=O)O)c3c2)cc1NS(=O)(=O)c1ccc(F)cc1F	16.1	-12.5% (active)	31.1	31.6	19.8	10.3%	-12.6% (active)	28.2	7.69% (active)	31.3	22	40.8	12.5	3.96% (active)	32	14.1	-34.5% (active)	24.4	29
COc1ccc(N(c2nc(-c3ccc([N+](=O)[O-])cc3)cs2)C(C)C)cc1	97.2	103%	–	90.3	84	78.9%	68.4%	80.9	–	92.1	65.8	91.4	69.3	88.9%	89	62.6	59.5%	62.5	68.5
N#Cc1ccc(-c2ccc(COc3ccc(CC4SC(=O)NC4=O)cc3)cc2)cc1 (centres undefined)	103	67.8%	63.3	63	54.4	-18.3% (active)	51.4%	48.5	79%	56.9	48	74.4	48.1	85.9%	52.4	48.1	99.7%	61.5	37.8
FC(F)(F)c1ccc2c(c1)Sc1ccccc1N2	102	89%	95.9	91.5	93.9	98.1%	85.3%	104	110%	106	91.6	100	73.6	101%	101	82	80.7%	102	88.7
Cc1cc2c(C(C)C)c(O)c(O)c(C=NCc3ccoc3)c2c(O)c1-c1c(C)cc2c(C(C)C)c(O)c(O)c(C=NCc3ccco3)c2c1O	31.2	64.9%	19.8	25.6	29.7	91.7%	67.9%	37	70.3%	45.4	23.6	40.5	36.2	45.8%	25.3	54	80.1%	21	14.5
CCCCCCCCN(CCCCCCCC)CC(O)c1ccc(Cl)c(C)c1Cl (centres undefined)	42.2	86.8%	93.2	91.3	72.9	101%	89.2%	53.5	106%	123	99.4	84	45.1	94.6%	74.7	72.5	70.7%	78	91.4
O=C(O)c1ccccc1C(F)(F)F	107	77.1%	99.1	96.5	99.7	105%	95%	81.2	121%	112	93.2	90.9	95.3	111%	92.6	87.8	74.5%	108	97.1
O=C(Nc1ccccc1)Nc1ccc(C(=O)/C=C/c2ccc(N3CCCC3)cc2)cc1	69.5	41%	68	66	59.9	45%	42.2%	85.6	51.1%	17.9	74.2	66.5	67.7	102%	83.6	61.7	45.9%	72.6	67.5
Cc1cnc(N)nc1OCCNC(=O)c1cccc(-c2ccc(S(=O)(=O)Nc3ccc4c(c3)N(C(=O)C3CC3)CCC4)cc2)c1	80.5	57.3%	75.5	88.4	53.5	23.8%	48.1%	88.5	88.6%	74.4	98.9	79.7	77.1	93.1%	84.9	77.4	40.2%	64.1	37.7
